Results as given in PubChem BioAssay (NCATS).
Results filed as inconclusive are left out. The source made the active and inactive calls. The call rests on the fitted dose curve; in most records, active means well fitted cell-killing curve with a large enough effect; inconclusive means small, poorly fitted or top-dose-only effect; inactive means no such curve, though single readings can be large or run the other way.

Assay: qHTS of pediatric cancer cell lines to identify multiple opportunities for drug repurposing: Primary screen for MG 63 (6-TG R) cells (AID 1347105); further: nearly all actives have a fitted effect of over 50% in size
Conditions: MG 63 (6-TG R) viability, CellTiter-Glo, 48 h; series mostly up to 46 µM; activity change, negative = cytotoxic: at the top concentration
From the text: Drug repurposing or repositioning has been offered as a strategy for drug development in oncology programs. This approach has special potential for childhood cancers and other rare or orphan diseases, where the expected return on new drug development has been a disincentive to pharmaceuticals. […] In this project we exploit the poly-pharmacology of drugs to discover new indications via phenotypic screening of a panel of 19 well-characterized cell lines derived from solid tumors seen in children and adolescents. The goal is to identify approved drugs with previously unrecognized anticancer properties that has the potential to reveal new mechanisms and biological processes involved in carcinogenesis or drug resistance. We employed a titration-based paradigm (quantitative high-throughput screening or qHTS), where all compounds were tested at multiple concentrations for their effect on cell viability. Concentration-response curves (CRCs) were derived directly from the primary screen, and both potency and efficacy values were used to identify compounds with robust bioactivity profiles. We screened the NIH Chemical Genomics Center (NCGC) Pharmaceutical Collection (NPC) and Mechanism Interrogation Plate (MIPE) small molecule collections of approved and investigational compounds against these cell lines; and measured metabolically active cells after 48 hours of compound treatment as a proxy for cell viability. […] Assay Submitter: Nathalia J. Martinez, National Center for Advancing Translational Sciences, National Institutes of Health, Rockville, MD, USA; email: natalia.martinez@nih.gov Shen, M et al. Quantitative high-throughput phenotypic screening of pediatric cancer cell lines identifies multiple opportunities for drug repurposing. Oncotarget 2017 Dec 19;9(4):4758-4772. PMID 29435139.
The cells were obtained from University of North Carolina (UNC), Pediatric Preclinical Testing Program (PPT), and Coriell Institute (CI). qHTS cell viability assay: Cells were assayed in growth media at a density of 500-1,000 cells/well. Five microliters of cells were dispensed into 1,536-well, white, solid-bottom, TC-treated plates (Greiner Bio One) using a multidrop dispenser and incubated at 37 degrees C, 5% CO2, under a humidified atmosphere for 5 hours. Twenty-three nanoliters of compounds and controls (neutral control DMSO or positive control bortezomib at final concentration of 2.3 µM) were subsequently transferred by Kalypsys pintool. For primary screens, the MIPE collection was tested at 11-point dilutions (final concentrations range from 0.78 nM to 46 µM) and the NPC collection at 8-point dilutions (final concentrations range from 0.59 nM to 46 µM). Compounds tested in follow-up screens were assayed at 11-point dilutions. Cells were incubated for 48 hours, followed by addition of 3 µL of CellTiter-Glo (Promega). After a 15 min incubation at room temperature, samples were analyzed for luminescence intensity using a ViewLux High-throughput CCD imager equipped with clear filters.
On the % scale 0 is the no-effect control and ±100 the full control effect; potency means the concentration at half of the fitted maximal effect.

Row | Compound | activity change, negative = cytotoxic | Potency
1 | CCOC(=O)c1c(N)sc2c1CCN(Cc1ccccc1)C2 | -28.3% (inactive) | –
2 | NCc1ccccc1Sc1ccccc1CO | -7.03% (inactive) | –
3 | Cn1c(=O)c2[nH]c(Br)nc2n(C)c1=O | -16.4% (inactive) | –
4 | NC(=S)N/N=C/c1cccnc1 | 11.3% (inactive) | –
5 | CC(=O)Nc1ncc([N+](=O)[O-])s1 | 61.9% (inactive) | –
6 | COc1ccc(-c2cc(C(F)F)nn2-c2ccc(S(N)(=O)=O)cc2)cc1F | -18% (inactive) | –
7 | CCCN(CCc1cccs1)[C@H]1CCc2c(O)cccc2C1 | -25.3% (inactive) | –
8 | C=CCN1CCc2nc(N)sc2CC1 | -6.47% (inactive) | –
9 | O=C1C(O)=C(O)C(=O)C(O)=C1O | -16.9% (inactive) | –
10 | CC1CCc2c(N3CCC(O)CC3)c(F)cc3c(=O)c(C(=O)O)cn1c23 (stereo not given) | 47.7% (inactive) | –
11 | Nc1ccc(S(=O)(=O)NCc2ccccc2)cc1 | -0.429% (inactive) | –
12 | COc1cc(C)nc(-n2nc(C)cc2OC)n1 | 34.6% (inactive) | –
13 | O=C(N/N=C/c1ccc([N+](=O)[O-])o1)c1ccc(O)cc1 | -47.3% (inactive) | –
14 | CCNC(=O)NCc1cccc(Cl)c1 | -24.4% (inactive) | –
15 | C[C@@H](O)[C@H]1C(=O)N2C(C(=O)O)=C(S[C@@H]3CN[C@H](CNS(N)(=O)=O)C3)[C@H](C)[C@H]12 | 15.7% (inactive) | –
16 | C[C@H]1O[C@@H](O[C@H]2CC[C@@]3(C)[C@H](CC[C@@H]4[C@@H]3C[C@@H](O)[C@]3(C)[C@@H](C5=CC(=O)OC5)CC[C@]43O)C2)C[C@H](O)[C@@H]1O[C@H]1C[C@H](O)[C@H](O[C@H]2C[C@H](O)[C@H](O[C@@H]3O[C@H](CO)[C@@H](O)[C@H](O)[C@H]3O)[C@@H](C)O2)[C@@H](C)O1 | – | 0.0841 µM (active)
17 | COc1cc(O)c(C(=O)c2ccccc2)cc1S(=O)(=O)O | 8.95% (inactive) | –
18 | CC(C)Cc1ccc(CC(=O)O)cc1 | -24.8% (inactive) | –
19 | Cc1cn([C@H]2C[C@H](F)[C@@H](CO)O2)c(=O)[nH]c1=O | -3.85% (inactive) | –
20 | CCCCCCCCCCCCCC(=O)OC(C)C | 2.37% (inactive) | –

Row | Compound | activity change, negative = cytotoxic | Potency
21 | CN(C)C(=O)Nc1ccc(Cl)c(Cl)c1 | -15.8% (inactive) | –
22 | COc1ccc(C(=O)c2ccccc2O)c(O)c1 | -3.25% (inactive) | –
23 | CC(=O)O[C@H]1C[C@@H]2CC[C@@H]3[C@H](CC[C@@]4(C)[C@H]3C[C@H]([N+]3(C)CCCCC3)[C@@H]4OC(C)=O)[C@@]2(C)C[C@@H]1N1CCCCC1 | -12.9% (inactive) | –
24 | O=[N+]([O-])c1ccc(/C=N\O)o1 | 0.463% (inactive) | –
25 | CC(=O)Nc1ccc(S(=O)(=O)Nc2ccc([N+](=O)[O-])cc2)cc1 | -22.7% (inactive) | –
26 | CC(=O)OCC(=O)[C@H]1CC[C@H]2[C@@H]3CCC4=CC(=O)CC[C@]4(C)[C@H]3CC[C@]12C | -14.4% (inactive) | –
27 | NC(=O)c1ccccc1O | -30.8% (inactive) | –
28 | O=C(O)CCc1nc2ccccc2[nH]1 | -5.52% (inactive) | –
29 | NC(=O)n1c(O)c(C(=O)c2cccs2)c2cc(Cl)ccc21 | -25.6% (inactive) | –
30 | CCCCCCCCCCCCCCCCO | 9.11% (inactive) | –
31 | COc1cc(C(=S)N2CCOCC2)ccc1O | -8.1% (inactive) | –
32 | CC(O)Cn1cnc2c1c(=O)n(C)c(=O)n2C (stereo not given) | -17.7% (inactive) | –
33 | CCN1CCCC(OC(=O)C(c2ccccc2)c2ccccc2)C1 (stereo not given) | -13% (inactive) | –
34 | Nc1nc(-c2ccccc2)c(Br)c(=O)[nH]1 | -26.4% (inactive) | –
35 | CC(C)Nc1cccnc1N1CCN(C(=O)c2cc3cc(NS(C)(=O)=O)ccc3[nH]2)CC1 | -7.61% (inactive) | –
36 | NC1CCN(c2nc3c(cc2F)c(=O)c(C(=O)O)cn3-c2ccc(F)cc2F)C1 (stereo not given) | 20.9% (inactive) | –
37 | Cc1c[nH]c2ccccc12 | 4.45% (inactive) | –
38 | CN1CCN(C2=Nc3ccccc3Sc3ccc(Cl)cc32)CC1 | -9.97% (inactive) | –
39 | Oc1c(Cl)cc(Cl)c(Cl)c1Cc1c(O)c(Cl)cc(Cl)c1Cl | – | 6.68 µM (active)
40 | CCCCNc1ccc(C(=O)OCCOCCOCCOCCOCCOCCOCCOCCOCCOC)cc1 | -24.1% (inactive) | –
